PAFAH1B2 inh – PAFAH1B2 (human) inhibition | recombinant PAFAH1B2, FP-rhodamine activity probe, fluorescence polarization | inhibition, % at 3.39 µM | P68402 | hit rate 1.2% among 340,000 | AID 492953;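 active = inhibition above the mean of all tested compounds plus 3 SD, cut at about 24% in these data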;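 also: 0% = enzyme with DMSO and 100% = wells lacking PAFAH1B2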
Target sequence (P68402 whole entry, looked up): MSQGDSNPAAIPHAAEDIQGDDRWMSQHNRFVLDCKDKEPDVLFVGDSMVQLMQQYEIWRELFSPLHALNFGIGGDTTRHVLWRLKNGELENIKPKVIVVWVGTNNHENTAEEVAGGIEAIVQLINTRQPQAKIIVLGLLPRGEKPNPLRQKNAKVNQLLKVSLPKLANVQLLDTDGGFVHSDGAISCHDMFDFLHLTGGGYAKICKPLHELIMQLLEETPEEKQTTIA
PP5 inh – inhibitors of human protein phosphatase 5 (PP5) | P53041 | purified PP5c, OMFP substrate fluorescence | inhibition, % at 6.7 µM | hit rate 0.18% among 320,000 | AID 1987;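 active = inhibition above the campaign's mean inhibition across all tested compounds plus 3 SD, cut at about 9.5% in these data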;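 also: 0% = DMSO only and 100% = 100 µM cantharidin control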
PAFAH1B3 FP inh – blocks human PAF acetylhydrolase 1B catalytic subunit 3; Q15102; AID 492972; inhibition, % at 3.39 µM; hit rate 0.28% among 340,000; recombinant PAFAH1B3, FP-rhodamine probe, fluorescence polarization;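 active = inhibition above the screen-wide average of all tested compounds plus 3 SD, cut at about 25% in these data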;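 also: 0% = enzyme with DMSO only and 100% = wells lacking PAFAH1B3 protein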
pPAFAH FP inh – pPAFAH (human) enzyme inhibition; hit rate 1.5% among 330,000; AID 463082; inhibition, % at 3.39 µM; Q13093; recombinant pPAFAH, FP-rhodamine probe fluorescence polarization;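 active = inhibition above the mean inhibition across the screen plus 3 SD, cut at about 25% in these data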;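 also: inhibitors block binding of the rhodamine activity-based probe so polarization drops; 0% = enzyme with DMSO and 100% = wells lacking pPAFAH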
Target sequence (Q13093 whole entry, looked up): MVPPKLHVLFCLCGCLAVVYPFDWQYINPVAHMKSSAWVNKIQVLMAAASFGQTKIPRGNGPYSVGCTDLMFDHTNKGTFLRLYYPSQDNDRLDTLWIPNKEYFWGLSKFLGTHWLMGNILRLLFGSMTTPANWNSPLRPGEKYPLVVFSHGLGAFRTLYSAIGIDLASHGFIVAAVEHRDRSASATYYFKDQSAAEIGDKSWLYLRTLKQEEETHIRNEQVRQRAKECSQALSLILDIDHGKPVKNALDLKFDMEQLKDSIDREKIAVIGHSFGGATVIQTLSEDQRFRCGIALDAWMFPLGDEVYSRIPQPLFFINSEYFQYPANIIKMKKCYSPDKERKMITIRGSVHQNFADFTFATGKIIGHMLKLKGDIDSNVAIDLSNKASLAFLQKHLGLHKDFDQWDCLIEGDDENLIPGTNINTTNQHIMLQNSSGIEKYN
Fh CTSL1 inh – cathepsin L1 inhibition, PFM18AAP counter-screen. recombinant F. hepatica cathepsin L1, Z-Leu-Arg-MCA fluorescence. inhibition, % at 5.96 µM. hit rate 0.49% among 300,000. AID 1906;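 active = inhibition above the mean of all tested compounds plus 3 SD, set per screening campaign, cut at about 17% in these data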;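 also: 0% = plate median of test compound wells and 100% = 1 µM Z-Phe-Ala-diazomethylketone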
PAFAH2 inh – inhibitors of human PAFAH2; inhibition, % at 3.39 µM; AID 492956; hit rate 0.99% among 340,000; Q99487; recombinant PAFAH2, FP-rhodamine activity probe, fluorescence polarization;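 active = inhibition above the mean over all tested compounds plus 3 SD, cut at about 30% in these data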;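 also: inhibitors block probe labeling of enzyme so polarization drops; 0% = enzyme with DMSO and 100% = wells lacking PAFAH2 protein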
* marks the source's active call; other numbers are inactive results. An excerpt weighted towards active compounds, which were near 3% of everything screened.

`CCCC(=O)NC(c1cccs1)c1cc(Cl)c2cccnc2c1O` (configuration not stated) gave PAFAH1B2 inh 4, PP5 inh 1, PAFAH1B3 FP inh 10, pPAFAH FP inh 33*, Fh CTSL1 inh 1 and PAFAH2 inh 4.
Cn1cccc1/C=C1\SC(=S)N(NC(=O)c2ccccc2O)C1=O was read as PAFAH1B2 inh 0, PP5 inh -2, PAFAH1B3 FP inh 7, pPAFAH FP inh 11, Fh CTSL1 inh 6 and PAFAH2 inh 14.
For Cc1ccc(C(=O)OC(C)C(=O)c2cc(C)c(C)cc2C)o1 (configuration not stated) the results were PAFAH1B2 inh 3, PP5 inh 4, PAFAH1B3 FP inh 0, pPAFAH FP inh 12, Fh CTSL1 inh -31 and PAFAH2 inh 5.
For Cc1ccc(N2CC(=O)Nc3c(sc4nc(C)cc(C)c34)C2=O)cc1 the results were PAFAH1B2 inh 3, PP5 inh 0, PAFAH1B3 FP inh 6, pPAFAH FP inh -1, Fh CTSL1 inh 29* and PAFAH2 inh 5.
`Cc1c(NC(=O)COc2cccc(Cl)c2Cl)c(=O)n(-c2ccccc2)n1C` gave PAFAH1B2 inh 7, PP5 inh -1, PAFAH1B3 FP inh 6, pPAFAH FP inh -2, Fh CTSL1 inh 23* and PAFAH2 inh 1.
For COc1ccc(/C=C/C(=O)NC2CCN(Cc3ccccc3)CC2)cc1OC the results were PAFAH1B2 inh -4, PP5 inh -1, PAFAH1B3 FP inh 2, pPAFAH FP inh 0, Fh CTSL1 inh 3 and PAFAH2 inh -15.
CC(Sc1nnc(CC(=O)Nc2ccccc2F)n1C)C(=O)Nc1nccs1 (configuration not stated) was read as PAFAH1B2 inh -1, PP5 inh 0, PAFAH1B3 FP inh 1, pPAFAH FP inh -3, Fh CTSL1 inh 2 and PAFAH2 inh 4.
C[C@@H]1COC(=O)[C@H](Cc2ccc(F)cc2)C/C=C\C[C@@H](CC(=O)N[C@H](CO)Cc2ccccc2)C(=O)N1 was read as PAFAH1B2 inh 27*, PAFAH1B3 FP inh -4, pPAFAH FP inh 3 and PAFAH2 inh 9.
COc1ccc(-c2ccc3c(N)c(C(=O)c4cccc(OC)c4)sc3n2)cc1 was read as PAFAH1B2 inh -2, PP5 inh 7, PAFAH1B3 FP inh 0, pPAFAH FP inh 34*, Fh CTSL1 inh 4 and PAFAH2 inh 2.
`Cc1c(C(=O)OCC2CCCO2)[nH]c2c1C(=O)CC(c1ccco1)C2` (configuration not stated) gave PAFAH1B2 inh 3, PP5 inh -1, PAFAH1B3 FP inh 2, pPAFAH FP inh 25*, Fh CTSL1 inh 0 and PAFAH2 inh 6.
Screening CC(C)CN(C(=O)COc1ccc([N+](=O)[O-])cc1)c1c(N)n(CC(C)C)c(=O)[nH]c1=O returned PAFAH1B2 inh 4, PP5 inh -1, PAFAH1B3 FP inh 8, pPAFAH FP inh -4 and PAFAH2 inh 2.
For COc1ccccc1C(=O)NCC(=O)N1CCN(c2ncccn2)CC1 the results were PAFAH1B2 inh 3, PP5 inh 2, PAFAH1B3 FP inh 11, pPAFAH FP inh 3 and PAFAH2 inh -2.
For COc1ccc(Nc2nc3ccccc3nc2NS(=O)(=O)c2ccc(NC(C)=O)cc2)cc1 the results were PAFAH1B2 inh 7, PP5 inh 3, PAFAH1B3 FP inh 8, pPAFAH FP inh 27*, Fh CTSL1 inh -2 and PAFAH2 inh 10.
Screening COc1ccccc1OCC(=O)Nc1ccc(N2CCCCC2)cc1 returned PAFAH1B2 inh 2, PP5 inh -3, PAFAH1B3 FP inh 5, pPAFAH FP inh 4, Fh CTSL1 inh -1 and PAFAH2 inh 6.
Screening CN(c1cccc(NC(=O)CSc2ccc(Cl)cc2)c1)S(C)(=O)=O returned PAFAH1B2 inh 49*, PP5 inh 2, PAFAH1B3 FP inh -1, pPAFAH FP inh 29*, Fh CTSL1 inh 1 and PAFAH2 inh 10.
Screening CCOc1cc(Br)cc(/C=N/NC(=O)c2cccnc2)c1O returned PAFAH1B2 inh 0, PP5 inh 2, PAFAH1B3 FP inh 9, pPAFAH FP inh 8, Fh CTSL1 inh 6 and PAFAH2 inh 9.
For O=C(NCC(=O)N1CCC2(CC1)NCCc1[nH]cnc12)c1ccc2ccccc2c1 the results were PAFAH1B2 inh -2, PP5 inh 3, PAFAH1B3 FP inh 1, pPAFAH FP inh 8, Fh CTSL1 inh -3 and PAFAH2 inh 6.
For Cc1ccc(CCNC(=O)C2CCC(=O)N2C2CCCC2)cc1 (configuration not stated) the results were PAFAH1B2 inh 27*, PP5 inh 2, PAFAH1B3 FP inh -9, pPAFAH FP inh -1, Fh CTSL1 inh 1 and PAFAH2 inh -2.
O=C(O)Cc1c[nH]c2ccccc12 was read as PAFAH1B2 inh 5, PP5 inh 3, PAFAH1B3 FP inh 14, pPAFAH FP inh 2, Fh CTSL1 inh 4 and PAFAH2 inh 3.
For CN1C(=O)C(C)(C)N(C(=O)c2cccc([N+](=O)[O-])c2)c2ccccc21 the results were PAFAH1B2 inh 6, PP5 inh 0, PAFAH1B3 FP inh 9, pPAFAH FP inh 1, Fh CTSL1 inh 1 and PAFAH2 inh -3.
For COc1ccc(CNc2oc(-c3cccc4ccccc34)nc2C#N)cc1 the results were PAFAH1B2 inh -3, PP5 inh 2, PAFAH1B3 FP inh 2, pPAFAH FP inh -1, Fh CTSL1 inh -1 and PAFAH2 inh -7.
`CN(C(=O)COC(=O)COc1ccccc1Cc1ccccc1)c1ccccc1` gave PAFAH1B2 inh 7, PP5 inh 3, PAFAH1B3 FP inh -5, pPAFAH FP inh 0, Fh CTSL1 inh 18* and PAFAH2 inh 7.
For O=C(O)CCCCCCCCCCCc1ccccc1 the results were PAFAH1B2 inh 55*, PP5 inh 3, PAFAH1B3 FP inh 10, pPAFAH FP inh 25*, Fh CTSL1 inh -2 and PAFAH2 inh 16.
CCOC(=O)C(CC(=O)O)=C(c1ccccc1)c1ccccc1 was read as PAFAH1B2 inh 32*, PP5 inh -1, PAFAH1B3 FP inh 8, pPAFAH FP inh 2, Fh CTSL1 inh 1 and PAFAH2 inh 5.
Screening CC1=CC(=O)C(C(C)C)=C/C1=N/OS(=O)(=O)c1ccccc1 returned PAFAH1B2 inh 2, PP5 inh -2, PAFAH1B3 FP inh 11, pPAFAH FP inh -2, Fh CTSL1 inh 17* and PAFAH2 inh 10.
`CCOc1ccccc1C(=O)NCC(=O)NNC(=O)c1cccc(S(=O)(=O)Nc2ccc(OC)cc2)c1` gave PAFAH1B2 inh 5, PP5 inh -4, PAFAH1B3 FP inh 7, pPAFAH FP inh 26*, Fh CTSL1 inh -7 and PAFAH2 inh 4.
